In PubChem BioAssay (EPA / NIEHS):
Calls of active or inactive are those of the source. Rule for the calls: active = hit-call score of the fitted dose curve at least 0.9, where 1 is the maximum; inactive = score below 0.9.

assay: ATG_NF_kB_CIS: Attagene CIS-FACTORIAL HepG2 Assay for human Nuclear Factor Kappa B (NF-kB) (AID 2282991); conditions: HepG2 Attagene cis-factorial NF-kB reporter mRNA; actives raise or lower the signal
Procedure, shortened: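 Endogenous transcription factor activity in HepG2 was captured via cis-regulated reporter constructs; after 24 h dosing, reporter mRNA was reverse-transcribed, amplified, fluorescently labelled and sized by capillary electrophoresis, with activity fitted bidirectionally relative to DMSO.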

Compound	outcome
O=C1CCCC(=O)O1	inactive
O=CC1CC1	inactive
CC(C)(Oc1ccc(C2CC2(Cl)Cl)cc1)C(=O)O (stereo not given)	inactive
O=C(O)C(c1ccc(Cl)cc1)c1ccc(Cl)cc1	inactive
CCCNC(=O)NS(=O)(=O)c1ccc(Cl)cc1	inactive
CCOC(=O)CC(C(C)=O)C(C)=O	inactive
S=C(NC1CCCCC1)NC1CCCCC1	inactive
CO[Si](OC)(OC)c1ccccc1	inactive
CCOCC(=O)O	inactive
CC(C)=CCC[C@H](C)CCO	inactive
C=CC(=O)NC(C)(C)CS(=O)(=O)O	inactive
CCCOCCOCCOCCO	inactive
CC1(C)S[C@@H]2[C@H](NC(=O)COc3ccccc3)C(=O)N2[C@H]1C(=O)O	inactive
CC/C=C\CCOC(=O)CCCCC	inactive
COC=O	inactive
CCCc1ccc(OC)cc1	inactive
CCCCCCCC(C)=O	inactive
CCC(C)C=O (stereo not given)	inactive
CC(=O)OCc1ccco1	inactive
CCOc1ccc(N)c([N+](=O)[O-])c1	inactive
COC(=O)/C=C/C(C)=C\C=C\C(C)=C\C=C\C=C(C)\C=C\C=C(C)\C=C\C(=O)O	inactive
CN1C(=O)N(C)C(O)C1O (stereo not given)	inactive
OCCc1ccncc1	inactive
COc1cc(C)ccc1C(C)C	inactive
N#CCc1ccc(Cl)cc1Cl	inactive
C=CC=CC=CCCCCC	inactive
O=C(O)c1cc2ccccc2nc1C(=O)O	inactive

assay: ATG_NRF2_ARE_CIS: Attagene CIS-FACTORIAL HepG2 Assay for human Nuclear Factor Erythroid 2 Related Factor 2 (NFR2) response to Antioxidant Response Elements (ARE) (AID 2282992); conditions: HepG2 Attagene ARE/NRF2 reporter, transcription factor activity; actives raise or lower the signal;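 for AC50: reporter mRNA level measured by RT-PCR and capillary electrophoresis fluorescence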
Procedure, shortened: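 HepG2 cells transiently transfected with multiplexed cis-regulated reporter transcription units measure endogenous transcription factor activity. Reporter mRNA at 24 h is quantified by RT-PCR, fluorescent labelling and capillary electrophoresis, with bidirectional fitting relative to DMSO.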

Compound	outcome	AC50
O=CC1CC1	inactive	–
Cc1ccc(N/N=c2\c(=O)cc/c(=N/Nc3ccc(S(=O)(=O)O)cc3)c2=O)c(C)c1	inactive	–
O=C(O)C(c1ccc(Cl)cc1)c1ccc(Cl)cc1	inactive	–
CCCNC(=O)NS(=O)(=O)c1ccc(Cl)cc1	inactive	–
O=S1(=O)OC(c2ccc(O)cc2)(c2ccc(O)cc2)c2ccccc21	inactive	–
CCOC(=O)CC(C(C)=O)C(C)=O	inactive	–
S=C(NC1CCCCC1)NC1CCCCC1	inactive	–
O=c1c2ccccc2nnn1CCl	inactive	–
CO[Si](OC)(OC)c1ccccc1	inactive	–
CCOCC(=O)O	inactive	–
CC(C)=CCC[C@H](C)CCO	inactive	–
C=CC(=O)NC(C)(C)CS(=O)(=O)O	inactive	–
CCCOCCOCCOCCO	inactive	–
C1CN(SSN2CCOCC2)CCO1	–	18.8 µM (active)
C=C[Si](OC(C)=O)(OC(C)=O)OC(C)=O	inactive	–
CC(=O)OC(C)C	inactive	–
CC1(C)S[C@@H]2[C@H](NC(=O)COc3ccccc3)C(=O)N2[C@H]1C(=O)O	inactive	–

Compound	outcome	AC50
O=S(=O)(O)CC(O)CCl (stereo not given)	–	30 µM (active)
NNC(=O)c1cccc(C(=O)NN)c1	inactive	–
CC/C=C\CCOC(=O)CCCCC	inactive	–
CCCc1ccc(OC)cc1	inactive	–
CCCCCCCC(C)=O	inactive	–
CCC(C)C=O (stereo not given)	inactive	–
CC(=O)OCc1ccco1	–	45.3 µM (active)
CCOc1ccc(N)c([N+](=O)[O-])c1	inactive	–
COC(=O)/C=C/C(C)=C\C=C\C(C)=C\C=C\C=C(C)\C=C\C=C(C)\C=C\C(=O)O	–	67.9 µM (active)
CN1C(=O)N(C)C(O)C1O (stereo not given)	inactive	–
CCN(CC#N)c1cccc(C)c1	inactive	–
Cc1cc(C)c(C)c(C)c1	inactive	–
COc1cc(C)ccc1C(C)C	inactive	–
C=CC=CC=CCCCCC	–	20 µM (active)
O=C(O)c1cc2ccccc2nc1C(=O)O	inactive	–
[Cl][In]([Cl])[Cl]	–	17.6 µM (active)
